# According to PubChem BioAssay (NCI):
# This is part of a sample that, as a whole, favours compounds with a hit. Of some 83,000 tested, about 20% had one in any assay.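 The test compound was applied at a single concentration to cells in 96-well plates for 48 hours, and percent growth was recorded.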 Unmarked numbers belong to inactive results. Activity calls are given as the source filed them. Rule for the calls: active = growth percent below 10; inactive = the rest.
# Experiments:
# Assay in all cases: NCI-60 one-dose screen, 48 h (100 = growth as untreated, 0 = no growth, -100 = all killed)
# Settings in all cases: 10 µM unless noted
# [1] = tested on: SR leukemia
# [2] = tested on: RPMI-8226 leukemia
# [3] = tested on: OVCAR-8 ovarian
# [4] = tested on: OVCAR-5 ovarian
# [5] = tested on: OVCAR-4 ovarian
# [6] = tested on: SK-OV-3 ovarian
# [7] = tested on: IGROV1 ovarian
# [8] = tested on: OVCAR-3 ovarian
# [9] = tested on: HS 578T breast
# [10] = tested on: NCI/ADR-RES ovarian
SMILES,growth [1],growth [2],growth [3],growth [4],growth [5],growth [6],growth [7],growth [8],growth [9],growth [10]
Nc1ncccc1O,65.5%,87%,81%,98.7%,98.4%,107%,67.2%,131%,109%,77%
O=C(NCCCCO)c1cncnc1Nc1ccc2c(ccn2Cc2cccc(F)c2)c1,93.4%,95.3%,101%,86.3%,100%,89.8%,88.1%,98.5%,94.1%,91.3%
COc1cc2c(c(OC)c1OC)CCC(c1cccc(C(=O)Nc3ccc(Br)cc3)c1)O2 (stereo not given),27.7%,40.5%,71.8%,68.4%,63.8%,72.7%,61.2%,78.8%,78.5%,63.9%
Cc1cc(C(=O)CCCC(=O)c2cc(C)c(O)c(C)c2)cc(C)c1O,81.9%,94.2%,104%,95.8%,93.1%,98%,95.9%,105%,98.8%,98%
COc1ccc(CN2C(=O)OC(C)(COC(C)=O)C2=O)cc1 (stereo not given),94%,103%,104%,97.2%,104%,97.3%,107%,112%,108%,109%
CCCCO[C@@H]1C=C2[C@H]3CC(C)(C)C(=O)C[C@]3(C(=O)O[C@@H]3O[C@H](CO[C@@H]4O[C@H](CO)[C@@H](OC5OC(C)C(O)C(O)C5O)[C@H](O)[C@H]4O)[C@@H](O)[C@H](O)[C@H]3O)CC[C@@]2(C)[C@]2(C)CC[C@H]3C(C)(C)C(=O)CC[C@]3(C)[C@@H]12 (stereo not given in full),69.9%,20.4%,94.4%,96.1%,75%,91.8%,69.1%,48.7%,85.4%,83.8%
Nc1cc(-c2ccc(Cl)cc2)nn1-c1nnc(/C=C/c2ccco2)c(=O)[nH]1,38.1%,43.3%,24.8%,60.9%,29.1%,60.7%,35%,37.9%,74.1%,5.73% (active)
Cc1c2ccccc2nc2cc3c(cc12)[C@H]1CC[C@]2(C)C(=O)CC[C@H]2[C@@H]1CC3,92.9%,79.5%,92.5%,97.6%,95.8%,124%,101%,104%,86.3%,103%
COc1cc(-c2cc(-c3ccc(Nc4nc(Nc5ccc(Cl)cc5)nc(Nc5ccc(Cl)cc5)n4)cc3)no2)cc(OC)c1OC,15.7%,7.63% (active),76.4%,77.8%,78.8%,90.7%,71%,86%,62.9%,80.4%
C=CC(CC(c1ccccc1)(c1ccccc1)c1ccccc1)N(CC)CC (stereo not given),-6.97% (active),38.2%,94%,72.5%,67.5%,72.5%,77%,70.1%,82.1%,66.1%
COc1cc(-c2nccc3[nH]c(-c4cccc5[nH]ccc45)nc23)cc(OC)c1OC,8.9% (active),-43.6% (active),18.2%,73.8%,47.5%,15.1%,44.6%,16.7%,38.4%,4.71% (active)
CCN(CC)CCOc1ccc2ccc(=O)oc2c1,-3.51% (active),-4.27% (active),98.8%,96%,101%,92.9%,109%,115%,109%,101%
Fc1ccc(/C=C/[C@@H]2C[C@@H](F)CCO2)cc1,61.1%,67.6%,98.4%,89.7%,119%,102%,103%,113%,84.8%,103%
c1cc(OCCCCCOc2cccc(-c3nc4ccccc4[nH]3)c2)cc(-c2nc3ccccc3[nH]2)c1,-24.8% (active),-47.1% (active),15.7%,1.07% (active),8.16% (active),23.9%,10.8%,16.8%,25.3%,0.274% (active)
CC(C)CCC[C@@H](C)[C@H]1CC[C@H]2[C@@H]3CC=C4c5sc(Nc6cc(C(F)(F)F)cc(C(F)(F)F)c6)nc5CC[C@]4(C)[C@H]3CC[C@]12C,106%,106%,89.2%,106%,100%,89.2%,97.7%,102%,102%,102%
CCOC(=O)C/C(=N\Nc1cc(=O)[nH]c2ccc(OC)cc12)C(=O)OCC,67%,68.5%,103%,96.6%,101%,121%,92.4%,109%,91.8%,103%
CN1C(=O)/C(=C/c2ccc(C(=O)Nc3ncc(Cc4cccc(C(F)(F)F)c4)s3)cc2)SC1=S,52.6%,22.1%,59.8%,60.8%,34.4%,50.6%,56.7%,71.1%,63.9%,33.4%
O=C(Nc1cccnc1Nc1ccccc1)c1cn(Cc2cccc(Oc3ccccc3)c2)nn1,26.6%,57.2%,71.4%,103%,86.9%,77.1%,78.1%,52.6%,40.8%,33.8%
N#Cc1nn(-c2cc(=O)[nH]c3ccc(Br)cc23)c(N)c1C#N,-14.2% (active),-29.7% (active),96%,103%,81.6%,69.1%,90.5%,103%,88.6%,102%
N#Cc1ccc(O)c(C2=NCC(c3ccc(-c4ccccc4)cc3)O2)c1 (stereo not given),23.7%,23.8%,16.6%,38.7%,-1.03% (active),3.28% (active),13.7%,22.7%,48.9%,5.24% (active)
N#C/C(=C\c1ccc(-c2cccc(Cl)c2)o1)C(=O)Nc1ncc(Cc2ccc(Cl)cc2)s1,29.9%,81.1%,40.4%,47.1%,-45.5% (active),78%,30.5%,11.3%,24.4%,54.6%
COc1ccc2[nH]cc(-c3nonc3-c3c[nH]c4ccc(Br)cc34)c2c1,35.4%,52.7%,48.7%,47.7%,50.1%,56.3%,65.3%,62.6%,55.1%,39.9%
O=c1oc2c(cnc3ccccc32)cc1-c1cccc(Cl)c1,93%,101%,109%,94%,102%,105%,106%,112%,105%,103%
FC(F)(F)c1[nH]ncc1-c1nc2ccc3[nH]ncc3c2c2c1CCCC2,-16.6% (active),12.3%,13.7%,9.73% (active),45.8%,-3.29% (active),-8.57% (active),9.88% (active),-3.07% (active),53.7%
COC12C=C/C(=C(/C(=O)OCc3cncnc3)C(=O)CCCCCCCCC3(OC)C=C/C(=C(/C(=O)OCc4cncnc4)C(=O)CCCCCCCC1)O3)O2,-36% (active),-20.1% (active),9.06% (active),-25.6% (active),-4.86% (active),36.9%,-59.5% (active),-57.8% (active),26.5%,8.14% (active)
CC1=C2[C@@H](CC1)[C@]1(C)O[C@@](C3CCNCC3)(C[C@H]1OC(=O)CO)[C@H]2OC(=O)/C=C/c1ccccc1,33.1%,82.3%,84.3%,99.4%,82.9%,106%,80.3%,93.9%,58.4%,90.3%
